In PubChem BioAssay (EPA / NIEHS):
Active and inactive are the calls of the source. Rule for the calls: active = hit-call score of the fitted dose curve at least 0.9, where 1 is the maximum; inactive = score below 0.9.

Each compound was assayed on Interleukin-1 alpha (IL1a), IL1A (gene 3552) (assay: BSK_LPS_IL1a: BioMAP Diversity Plus: LPS Assay for Interleukin-1 alpha (IL1a) Biomarker Activity (AID 2283080)). Conditions: primary human HUVEC with PBMC; actives raise or lower the signal.
Description: BSK_LPS is a cell-based, multiplexed-readout assay that uses umbilical vein endothelium and peripheral blood mononuclear cells, a human vascular primary cell co-culture, with measurements taken at 24 hours after chemical dosing in a 96-well plate.BSK_LPS_IL1a is an assay component measured in the BSK_LPS assay. It measures IL-a antibody related to regulation of gene expression using ELISA technology.Data from the assay component BSK_LPS_IL1a was analyzed into 1 assay endpoint. This assay endpoint, BSK_LPS_IL1a, was analyzed with bidirectional fitting relative to DMSO as the negative control and baseline of activity. Using a type of binding reporter, gain or loss-of-signal activity can be used to understand changes in the signaling as they relate to the gene IL1A. Furthermore, this assay endpoint can be referred to as a primary readout, because this assay has produced multiple assay endpoints where this one serves a signaling function. To generalize the intended target to other relatable targets, this assay endpoint is annotated to the cytokine intended target family, where the subfamily is interleukins.
The levels of cell surface (or secreted, indicated by the prefix "s") biomarker endpoints were measured by ELISA. Overt cytotoxicity to cells in confluent adherent cultures (all systems other than the BT system) was assessed by measuring total protein levels using sulforhodamine B (SRB) staining in parallel cultures at the time of biomarker measurements, indicated as SRB endpoints. For proliferation assays for adherent cell types, individual cell types are cultured at sub-confluence and relative cell numbers quantified by SRB staining at time points optimized for each system (48 h: 3C and CASM3C systems; 72 h: BT and HDF3CGF systems; 96 h: SAg system). SRB was performed by staining cells with 0.1% SRB after fixation with 10% TCA and reading wells at 560 nm.Viability and proliferation of PBMC (T cells) was quantified by Alamar Blue reduction for the SAg and BT systems. For PBMC viability (referred to as PBMC Cytotoxicity within the assay endpoint names), cells were plated (75,000/well in a 96-well plate) and then chemical samples added for 1 h before addition of activators, SEB and TSST-1 (20 ng/mL final concentration each). Cells were incubated for 90 h. Then, Alamar Blue (20 uL/well) (Invitrogen, Cat DAL1100) was added for 6 h, and the plates were read with a fluorescence microplate reader at 546/580 nm (excitation/emission). For PBMC proliferation, cells were plated and activated as above but incubated for only 16 h prior to addition of Alamar Blue. Plates were read after 6 h.

SMILES | AC50 | outcome
COc1ccc(OC)c(N=Nc2c(O)ccc3ccccc23)c1 | 6.45 µM (active) | –
CC=Cc1ccc(OCC)c(O)c1 | – | inactive
CS(=O)(=O)OCCCCOS(C)(=O)=O | – | inactive
CC(CN=Cc1ccccc1O)N=Cc1ccccc1O (stereo not given) | – | inactive
C=C(C)C(=O)OCCOCCOCCOC(=O)C(=C)C | – | inactive
COc1cc(Cl)c(OC)cc1N | – | inactive
O=C1OC[C@H](Cc2cccc(O)c2)[C@H]1Cc1cccc(O)c1 | – | inactive
CCCCOC(=O)CCCCCCCC(=O)OCCCC | – | inactive
COc1ccc(CCN2CCC(Nc3nc4ccccc4n3Cc3ccc(F)cc3)CC2)cc1 | – | inactive
c1ccc(Oc2ccccc2)cc1 | – | inactive
c1ccc2cc(Nc3ccc(Nc4ccc5ccccc5c4)cc3)ccc2c1 | – | inactive
Cc1cc(CCC(=O)OCCOCCOCCOC(=O)CCc2cc(C)c(O)c(C(C)(C)C)c2)cc(C(C)(C)C)c1O | – | inactive
CN(c1nccc(=O)[nH]1)C1CCN(c2nc3ccccc3n2Cc2ccc(F)cc2)CC1 | – | inactive
CC(C)(N=C=O)c1cccc(C(C)(C)N=C=O)c1 | – | inactive
CC(=O)Nc1ccc(C(=O)CCl)cc1 | 4.52 µM (active) | –
CN(C)C(=O)Nc1ccc(Oc2ccc(Cl)cc2)cc1 | – | inactive
O=CN1CCOCC1 | – | inactive
CCCCCC(C=O)=Cc1ccccc1 | 34.3 µM (active) | –
O=C(Nc1ccc2c(O)c(N=Nc3ccc(N=Nc4ccc(S(=O)(=O)O)cc4)cc3)c(S(=O)(=O)O)cc2c1)c1ccccc1 | – | inactive
CCC(C)c1cc([N+](=O)[O-])cc([N+](=O)[O-])c1OC(=O)OC(C)C (stereo not given) | 29.5 µM (active) | –

SMILES | AC50 | outcome
c1ccc(CCc2ccccc2)cc1 | 32.7 µM (active) | –
CC(C)(C)CC(C)(C)c1ccc(OCCOCC[N+](C)(C)Cc2ccccc2)cc1 | 5 µM (active) | –
CCCCN(CCCC)C(=O)N(CCCC)CCCC | 20 µM (active) | –
C=C(C)C(=O)OCCOCCOCCOCCOC(=O)C(=C)C | – | inactive
IC(I)I | – | inactive
C=CC(C)(O)CCC=C(C)C (stereo not given) | – | inactive
CC1(C)C2=CCCC(C)(C)[C@]23CC[C@H]1C3 | – | inactive
CCOC(=O)C(C#N)=C(c1ccccc1)c1ccccc1 | – | inactive
CN(C)C(=S)SC(=S)N(C)C | – | inactive
CCN(CC)C(=O)N(CC)CC | – | inactive
Oc1c(Cl)cc(Cl)c(Cl)c1Cc1c(O)c(Cl)cc(Cl)c1Cl | 9.2 µM (active) | –
CCCCCCC(CO)CCCC (stereo not given) | – | inactive
CC(=O)c1c(C)c([N+](=O)[O-])c(C(C)(C)C)c([N+](=O)[O-])c1C | – | inactive
CC1(C)CCC[C@]2(C)[C@H]3CCO[C@]3(C)CC[C@@H]12 | – | inactive
CC(C=O)Cc1ccc(C(C)(C)C)cc1 (stereo not given) | 35.8 µM (active) | –
C1=CC2C3C=CC(C3)C2C1 (stereo not given) | – | inactive
CCCCCCCCCCCCCCCC(=O)OC/C=C(C)/C=C/C=C(C)/C=C/C1=C(C)CCCC1(C)C | – | inactive
Clc1cc(Cl)c(-c2c(Cl)c(Cl)cc(Cl)c2Cl)cc1Cl | 12.5 µM (active) | –
C[C@@H]1CCN(C(=O)[C@H](CCCN=C(N)N)NS(=O)(=O)c2cccc3c2NC[C@H](C)C3)[C@@H](C(=O)O)C1 | – | inactive
O=C1OC2(c3ccccc31)c1ccc(O)c(Br)c1Oc1c2ccc(O)c1Br | 20 µM (active) | –
